In PubChem BioAssay (NCATS):
Where “and” joins values, the source holds several entries; their conditions need not be identical. Equal entries are not always repeated. Results filed as inconclusive are left out. A call without a number means that no potency is given here. A number with no mark means an inactive call. Calls of active or inactive are those of the source. Calls follow the shape of the dose curve; as a rule, active = well fitted inhibition curve with a large enough effect; inconclusive = small, poorly fitted or top-dose-only effect; inactive = flat fitted curve, though single readings scatter.

What was measured:
CRL-7250 = normal cell line; experiment: Cytotoxic Profiling of Annotated Libraries Using Quantitative High-Throughput Screening (AID 1296008); conditions: Five cell lines viability, CellTiter-Glo ATP luminescence, 48-72 h; max response: stronger effect = lower value
Method in brief: (§1)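 Cytotoxicity was measured as CellTiter-Glo ATP luminescence, read after 10 min at room temperature. Compound treatment of the cells lasted 48 or 72 hr at 37 degrees Celsius in a qHTS format.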

HEK293 = experiment: as above; conditions: Five cell lines viability, CellTiter-Glo ATP luminescence, 48-72 h; max response: stronger effect = lower value
Method in brief: as §1

HaCat [1] = experiment: as above; conditions: Five cell lines viability, CellTiter-Glo ATP luminescence, 48-72 h; max response: stronger effect = lower value
Method in brief: as §1

KB-3-1 = experiment: as above; conditions: Five cell lines viability, CellTiter-Glo ATP luminescence, 48-72 h; max response: stronger effect = lower value
Method in brief: as §1

NIH3T3 = experiment: as above; conditions: Five cell lines viability, CellTiter-Glo ATP luminescence, 48-72 h; max response: stronger effect = lower value
Method in brief: as §1

HACAT [2] = experiment: qHTS assay to identify novel small-molecules to repurpose for Merkel cell carcinoma treatment (AID 1296009); conditions: MCC and control cell lines, CellTiter-Glo viability, 72 h; at 44.8 µM (top of the series) unless noted
Method in brief: (§2)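 Cell viability measured by CellTiter-Glo following 72 hr compound treatment at 37 degree celsius, with NPC and MIPE libraries tested in 8- and 11-point concentration series.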

HEK293T = experiment: as above; conditions: MCC and control cell lines, CellTiter-Glo viability, 72 h; at 44.8 µM (top of the series) unless noted
Method in brief: as §2

MCC-13 = experiment: as above; conditions: MCC and control cell lines, CellTiter-Glo viability, 72 h; series mostly up to 46 µM
Method in brief: as §2

MKL-1 = experiment: as above; conditions: MCC and control cell lines, CellTiter-Glo viability, 72 h; series mostly up to 46 µM
Method in brief: as §2

MCC-26 = experiment: as above; conditions: MCC and control cell lines, CellTiter-Glo viability, 72 h; series mostly up to 46 µM
Method in brief: as §2
Also: nearly all actives have a fitted effect of over 60% in size.
Potency is read from the fitted curve at half-maximal effect.

## O=C(Nc1ccc2c(c1)CCN(Cc1ncn[nH]1)C2)c1ccccc1-c1ccc(C(F)(F)F)cc1
CRL-7250
  max response: -23.1%
HEK293
  Potency: 23100 nM (active)
HaCat [1]
  max response: 0.241%
KB-3-1
  max response: 1.94%

## c1ccc2sc(SN3CCOCC3)nc2c1
CRL-7250
  outcome: inactive
HEK293
  outcome: inactive
HaCat [1]
  outcome: inactive
KB-3-1
  max response: 0.575%
NIH3T3
  max response: 0.685%
HACAT [2]
  outcome: inactive
HEK293T
  outcome: inactive
MCC-13
  Potency: inactive
MKL-1
  Potency: inactive

## O=C(CS)Nc1ccccc1
CRL-7250
  max response: -21.9%
HEK293
  max response: -28.6%
HaCat [1]
  outcome: inactive
KB-3-1
  max response: -19%
NIH3T3
  max response: 0.87%
HACAT [2]
  outcome: inactive
MCC-13
  Potency: inactive

## COc1cc(CNC(=O)CCCC/C=C/C(C)C)ccc1O
CRL-7250
  max response: 3.92%
HEK293
  max response: -1.55%
KB-3-1
  max response: -0.699%
  outcome: inactive
NIH3T3
  max response: -2.4%

## CC1(C)S[C@@H]2[C@H](NC(=O)[C@H](N)c3ccc(O)cc3)C(=O)N2[C@H]1C(=O)O
CRL-7250
  max response: -12.2%
HEK293
  outcome: inactive
KB-3-1
  max response: 11.9% and 8.22%
NIH3T3
  outcome: inactive
HEK293T
  outcome: inactive

## O=C1CN(/N=C/c2ccc([N+](=O)[O-])o2)C(=O)N1
CRL-7250
  outcome: inactive
HaCat [1]
  max response: 1.83%
KB-3-1
  max response: -3.33%
NIH3T3
  outcome: inactive

## CC(=O)c1ccc(OCC(=O)N2CCCCC2)cc1
CRL-7250
  max response: 2.04%
HEK293
  max response: -3.89%
HaCat [1]
  max response: -0.673%
NIH3T3
  outcome: inactive
MCC-13
  Potency: inactive
MKL-1
  Potency: inactive

## CCCCCCCC/C=C/C(=O)O
CRL-7250
  outcome: inactive
HEK293
  max response: 0.673%
HaCat [1]
  outcome: inactive
NIH3T3
  max response: 2.83%
HACAT [2]
  outcome: inactive
MCC-13
  Potency: inactive
MCC-26
  Potency: inactive
MKL-1
  Potency: inactive

## CN(C)c1ccc(C(=C2C=CC(=[N+](C)C)C=C2)c2ccccc2)cc1
CRL-7250
  Potency: 84.1 nM (active)
HEK293
  Potency: 94.4 nM (active)
HaCat [1]
  Potency: 266 nM (active)
NIH3T3
  Potency: 237 nM (active)
MCC-13
  Potency: 37.6 nM (active)
MKL-1
  Potency: 37.6 nM (active)

## O=C(O)Cc1ccc2c(c1)C(=O)c1ccccc1CO2
CRL-7250
  outcome: inactive
HEK293
  max response: -3.93%
HaCat [1]
  max response: 4.48%
NIH3T3
  outcome: inactive
MCC-13
  Potency: inactive
MCC-26
  Potency: inactive
MKL-1
  Potency: inactive

## COc1ccnc2c1CCCCC2S(=O)c1nc2ccccc2[nH]1 (centres undefined)
CRL-7250
  max response: -8.92%
HEK293
  max response: -19.1%
HaCat [1]
  outcome: inactive
NIH3T3
  max response: -4.2%
HACAT [2]
  outcome: inactive
MCC-13
  Potency: inactive
MKL-1
  Potency: inactive

## Nc1ccc([N+](=O)[O-])cc1O
CRL-7250
  max response: -25%
HEK293
  max response: -27.4%
HaCat [1]
  max response: 4.66%
KB-3-1
  max response: 10.6%
MCC-13
  Potency: inactive
MCC-26
  Potency: inactive

## CC(=O)O[C@H]1C[C@@]2(C)[C@@H](C[C@@H](O)[C@H]3[C@@]4(C)CC[C@@H](O)[C@@H](C)[C@@H]4CC[C@@]32C)/C1=C(\CCC=C(C)C)C(=O)O
CRL-7250
  outcome: inactive
HEK293
  max response: -11.3%
NIH3T3
  outcome: inactive

## COc1cccc2c1C(=O)c1c(O)c3c(c(O)c1C2=O)C[C@@](O)(C(=O)CO)C[C@@H]3O[C@H]1C[C@H](N)[C@H](O[C@@H]2CCCCO2)[C@H](C)O1
CRL-7250
  Potency: 2370 nM (active)
HEK293
  Potency: 84.1 nM (active)
HaCat [1]
  Potency: 53.1 nM (active)
NIH3T3
  Potency: 188 nM (active)
MCC-13
  Potency: 3760 nM (active)
MKL-1
  Potency: 94.4 nM (active)

## CC(C)(C)c1nnc(NS(=O)(=O)c2ccc(N)cc2)s1
CRL-7250
  max response: 2.87%
HEK293
  max response: -1.6%
HaCat [1]
  outcome: inactive
NIH3T3
  max response: -3.74%
HACAT [2]
  outcome: inactive
MCC-13
  Potency: inactive
MCC-26
  Potency: inactive
MKL-1
  Potency: inactive

## C[N+]1(C)[C@@H]2CC(OC(=O)[C@H](CO)c3ccccc3)C[C@H]1[C@@H]1O[C@@H]12 (some centres undefined)
CRL-7250
  outcome: inactive
HEK293
  outcome: inactive
HaCat [1]
  outcome: inactive
NIH3T3
  max response: 4.27%
HACAT [2]
  outcome: inactive
HEK293T
  outcome: inactive
MCC-13
  Potency: inactive
MCC-26
  Potency: inactive
MKL-1
  Potency: inactive

## CCCCCCCCCCCCOCCO
CRL-7250
  max response: -9.14%
HEK293
  max response: -2.23%
HaCat [1]
  max response: -12.4%
NIH3T3
  max response: 1.59%
MCC-13
  Potency: inactive
MKL-1
  Potency: inactive

## O=C(/C=C/c1ccccc1)NCCO
CRL-7250
  outcome: inactive
HEK293
  max response: -1.9%
HaCat [1]
  max response: -18%
NIH3T3
  max response: 3.14%
MCC-13
  Potency: inactive
MKL-1
  Potency: inactive

## Nc1ccc(C(=O)O)c(O)c1
CRL-7250
  max response: -0.825%
HEK293
  max response: 3.06%
HaCat [1]
  outcome: inactive
NIH3T3
  outcome: inactive
HACAT [2]
  outcome: inactive
MCC-13
  Potency: inactive
MCC-26
  Potency: inactive
MKL-1
  Potency: inactive

## O=C(CCN1CCN(CCO)CC1)N1c2ccccc2Sc2ccc(C(F)(F)F)cc21
CRL-7250
  max response: -6.26%
HEK293
  max response: -1.82%
HaCat [1]
  max response: -4.28%
NIH3T3
  max response: 1.15%
MCC-13
  Potency: inactive
MCC-26
  Potency: inactive
MKL-1
  Potency: inactive

## Cc1ccc(O)c(-n2nc3ccccc3n2)c1
CRL-7250
  max response: -18.8%
HEK293
  max response: -9.47%
HaCat [1]
  max response: -23.9%
NIH3T3
  max response: 0.367%
MCC-13
  Potency: inactive
MCC-26
  Potency: inactive
MKL-1
  Potency: inactive
